As a reminder, the AC50 is the concentration at which the activity in the assay is half-maximal.

Records with an inconclusive call do not appear. Activity calls are given as the source filed them. How the source made its calls: active means hit-call score of the fitted dose curve at least 0.9, where 1 is the maximum; inconclusive means response in the unintended direction; inactive means score below 0.9.

This test deals with rat Neurokinin-1 Receptor (NK1), Tacr1 (gene 24807) (UniProt P14600). Kind of test: NVS_GPCR_rNK1: NovaScreen (NVS) G Protein-Coupled Receptor Assay for rat Neurokinin-1 Receptor (NK1) (AID 2283309). On the procedure: NVS_GPCR_rNK1 is a biochemical, single-readout assay that uses extracted gene-proteins from Rat submaxillary gland membranes in a tissue-based cell-free assay. Measurements were taken 1 hour after chemical dosing in a 48-well plate.NVS_GPCR_rNK1 is one of one assay component(s) measured or calculated from the NVS_GPCR_rNK1 assay. It is designed to make measurements of radioligand binding, a form of binding reporter, as detected with scintillation counting signals by Filter-based radiodetection technology.Data from the assay component NVS_GPCR_rNK1 was analyzed into 1 assay endpoint. This assay endpoint, NVS_GPCR_rNK1, was analyzed in the positive analysis fitting direction relative to DMSO as the negative control and baseline of activity. Using a type of binding reporter, loss-of-signal activity can be used to understand changes in the binding as they relate to the gene Tacr1. Furthermore, this assay endpoint can be referred to as a primary readout, because the performed assay has only produced 1 assay endpoint. To generalize the intended target to other relatable targets, this assay endpoint is annotated to the gpcr intended target family, where the subfamily is rhodopsin-like receptor.
Sequence of rat Neurokinin-1 Receptor (NK1), Tacr1 (gene 24807) (P14600 whole entry, looked up): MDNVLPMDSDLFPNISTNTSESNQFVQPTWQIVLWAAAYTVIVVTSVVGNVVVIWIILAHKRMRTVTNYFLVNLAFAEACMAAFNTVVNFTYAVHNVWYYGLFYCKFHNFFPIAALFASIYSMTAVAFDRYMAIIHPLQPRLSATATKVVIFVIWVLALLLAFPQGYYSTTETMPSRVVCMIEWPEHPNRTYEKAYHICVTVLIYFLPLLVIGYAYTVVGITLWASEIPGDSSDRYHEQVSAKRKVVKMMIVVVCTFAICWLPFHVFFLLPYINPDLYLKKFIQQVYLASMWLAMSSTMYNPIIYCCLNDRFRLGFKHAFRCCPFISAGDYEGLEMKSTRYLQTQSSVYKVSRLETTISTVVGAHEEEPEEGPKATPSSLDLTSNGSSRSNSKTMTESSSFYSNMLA
Binding assays used specific radioligands (tritiated, iodinated) with non-radioactive competitive displacement ligands in agonist or antagonist protocols (as indicated) and various reference compounds and inhibitors to titrate specific binding to receptors and transporters. Most enzyme assays (CYPs, kinases, phosphatases, proteases, HDACs) used recombinant protein and specific substrates (fluorescence mostly, some colorimetric and radioactive) and inhibitors, followed by a biochemical separation of substrate and product. All assays for the biochemical HTS were initially run in duplicate at a single concentration (10 uM for CYP450 assays and 25 uM for all others). […] Each assay was run with positive and negative controls, and concurrent controls on every plate. The follow-up (secondary) screen tested active chemical-pairs in concentration series, as well as a few additional assays not tested in the primary screen, some selected negative inactives, and several cases re-run in the concentration series for confirmatory purposes.
In the case of `CNS(=O)(=O)c1cc(C(=O)N2CCC(CCN3C4CCC3CC(n3c(C)nc5ccccc53)C4)(c3cccc(F)c3)CC2)c(Cl)cc1F` (stereo not given), the AC50 was 25 µM (active).

On to `Cc1[nH]cnc1C[C@H]1CCc2c(C)c3ccccc3n2C1=O`, for which the outcome was inactive. As for `COc1ccc(-n2nc(C(F)F)cc2-c2ccc(S(C)=O)cc2)cc1` (stereo not given), the AC50 is 25 µM (active). Regarding `CCOC(=O)CC(CC(=O)OCC)(OC(C)=O)C(=O)OCC`, the compound was called inactive. As for `CCOC(=O)c1ccc(C2CCC(NC[C@H](O)COc3ccc(O)c(NS(C)(=O)=O)c3)CC2)cc1` (stereo not given in full), the compound was classed as inactive. Turning to `CCOc1cccc(-n2cc(C(=O)N3CCN(c4cc(C(=O)O)c5ccccc5c4)CC3)nc2-c2ccc(C)cc2)c1`, the AC50 is 14.8 µM (active). Consider `CCCN(C1CCN(C(=O)C2CCNCC2)CC1)[C@@H]1CCc2ccc(OC)cc2C1`, for which the result was inactive. On to `CC[C@H]1CC[C@H](NCc2cc3c(cc2OC)[C@H]2C[C@H]2C(=O)N3C)[C@H](c2ccccc2)N1`, for which the AC50 was 0.296 µM (active). In the case of `Cn1c(=O)cc(Oc2ccc(F)cc2F)c2cnc(NCC(C)(C)O)nc21`, the AC50 was 20.3 µM (active). As to `CCCCC(CC)COC(=O)CCCCCCCCC(=O)OCC(CC)CCCC` (stereo not given), the compound was classed as inactive.
